# Reference: PubChem BioAssay (NCATS)
# Results filed as inconclusive are left out. Calls of active or inactive are those of the source. Unless noted, the call rests on the fitted dose curve.
# Tests used:
# [1] = qHTS for Inhibitors of the Functional Ribonucleoprotein Complex (vRNP) of Lassa (LASV) Arenavirus: Viability assay - alamar blue signal for LASV Primary Screen (AID 1347083; calls by dose curve; tested in HEK293 reporter line; further: nearly all actives have a fitted effect of over 80% in size; further: potency means the concentration at half of the fitted maximal effect)
# [2] = qHTS for Inhibitors of the Functional Ribonucleoprotein Complex (vRNP) of Lymphocytic Choriomeningitis Arenaviruses (LCMV): Viability assay - alamar blue signal for LCMV Primary Screen (AID 1347085; calls by dose curve; tested in HEK293 reporter line; further: nearly all actives have a fitted effect of over 80% in size; further: potency means the concentration at half of the fitted maximal effect)
# [3] = target: Nucleoprotein (Lymphocytic choriomeningitis virus (strain Armstrong)) (UniProt P09992); experiment: qHTS for Inhibitors of the Functional Ribonucleoprotein Complex (vRNP) of Lymphocytic Choriomeningitis Arenaviruses (LCMV): LCMV Primary Screen - GLuc reporter signal (AID 1347086); further: nearly all actives have a fitted effect of over 70% in size; further: potency means the concentration at half of the fitted maximal effect; on activity change, negative = inhibition: on the % scale 0 is the no-effect control and ±100 the full control effect
# Chain of Nucleoprotein (Lymphocytic choriomeningitis virus (strain Armstrong)) (P09992 whole entry, looked up): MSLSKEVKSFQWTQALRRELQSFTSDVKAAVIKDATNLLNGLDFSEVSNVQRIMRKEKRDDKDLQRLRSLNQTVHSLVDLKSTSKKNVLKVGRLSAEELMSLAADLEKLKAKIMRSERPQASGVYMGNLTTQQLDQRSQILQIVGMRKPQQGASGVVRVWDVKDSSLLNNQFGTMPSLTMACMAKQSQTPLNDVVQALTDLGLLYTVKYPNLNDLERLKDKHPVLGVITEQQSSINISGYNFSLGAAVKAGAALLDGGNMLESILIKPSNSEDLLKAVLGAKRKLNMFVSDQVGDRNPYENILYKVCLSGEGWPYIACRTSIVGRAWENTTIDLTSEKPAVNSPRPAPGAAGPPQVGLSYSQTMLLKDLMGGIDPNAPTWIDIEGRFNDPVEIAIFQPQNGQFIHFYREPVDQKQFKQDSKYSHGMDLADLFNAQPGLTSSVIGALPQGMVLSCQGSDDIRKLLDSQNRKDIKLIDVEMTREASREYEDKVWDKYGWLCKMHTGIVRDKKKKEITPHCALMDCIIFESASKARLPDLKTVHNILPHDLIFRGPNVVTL
# [4] = Confirmatory qHTS for VERO E6 Cytotoxicity Assay: Counterscreen for SARS-CoV-2 CPE Assay (AID 1508605); further: on the % scale 0 is the no-effect control and ±100 the full control effect; nearly all actives have a fitted effect of over 60% in size
# [5] = Confirmatory qHTS for activators (rescue) of SARS-CoV-2 Cytopathic Effect (CPE) (AID 1508606); further: nearly all actives have a fitted effect of over 70% in size; further: potency means the concentration at half of the fitted maximal effect
# [6] = Cytotoxicity counterscreen for inhibitors of SARS-CoV-2 cell entry (AID 1645845); further: nearly all actives have a fitted effect of over 50% in size; further: potency means the concentration at half of the fitted maximal effect
# How it was run: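 After a 15 min room-temperature ATPLite 1step step, luminescence reflected ATP remaining in HEK293-ACE2 cells exposed to compound for 1 h plus 48 h at 37 C, with percent activity set by cell and no-cell controls.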
# [7] = Primary qHTS to identify inhibitors of SARS-CoV-2 cell entry (AID 1645846); details: activity change, negative = inhibition: at 57.1 µM (top of the series) unless noted; further: nearly all actives have a fitted effect of over 45% in size; further: potency means the concentration at half of the fitted maximal effect
# How it was run: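 HEK293 cells stably expressing human ACE2, pre-treated 1 h with compound, then infected with MLV particles pseudotyped with Wuhan-Hu-1 spike (C-terminal 19-aa truncation). Luciferase luminescence after 48 h at 37 °C, normalised to spike PP and bald PP.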
# [8] = Confirmatory qHTS to identify inhibitors of SARS-CoV-2 cell entry (AID 1645844); further: potency means the concentration at half of the fitted maximal effect; nearly all actives have a fitted effect of over 45% in size
# How it was run: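 Using stable human ACE2 Expi293F cells, compounds preincubated 1 hr before spike pseudoparticle infection; luciferase signal after 48 hr at 37C, 5% CO2, normalised to spike PP and no-fusion-protein PP wells.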
# [9] = VSVG counterscreen qHTS to identify inhibitors of SARS-CoV-2 cell entry (AID 1645847); further: potency means the concentration at half of the fitted maximal effect; nearly all actives have a fitted effect of over 65% in size
# How it was run: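 HEK293-ACE2 cells (Expi293F, human ACE2) pretreated 1 h with compound, then infected with MLV-based VSV-G pseudotyped particles for 48 h at 37 C; luciferase luminescence normalized to VSV-G PP and bald PP wells.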
# [10] = Validation screen for inhibitors of Lassa infection (AID 463096); further: potency means the concentration at half of the fitted maximal effect
# [11] = Inducers of the Endoplasmic Reticulum Stress Response (ERSR) in human glioma: Validation (AID 504836; active means well fitted curve in the direction sought with a large enough effect; further: 0% is about no effect)
# How it was run: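 Stably transfected U87-MG human glioma cells carrying a GRP78-based luminescent sensor were seeded at 1000 cells/well, pin-dosed with compounds and incubated 16 h. Luciferase reagent was then added, and end-point luminescence was read after 10 min at room temperature.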
# [12] = qHTS profiling of the MIPE4 collection as inhibitors of Plasmodium falciparum (3D7) proliferation (AID 743344; call rule not given here;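 further: scaled between DMSO vehicle wells and 0.29 µM artemisinin as full inhibition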); details: P. falciparum 3D7 in erythrocytes, SYBR Green DNA fluorescence, 72 h; at 28.5 µM (top of the series) unless noted
# How it was run: (§1)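 Parasite DNA was quantified by SYBR Green I fluorescence (ex 485, em 535 nm) after overnight lysis in saponin/Triton buffer at room temperature. Cultures at 0.3% parasitemia and 2.5% hematocrit were first exposed to compound for 72 h at 37 C; signals were normalised to artemisinin (0.29 uM) and vehicle wells.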
# [13] = qHTS profiling of the MIPE4 collection as inhibitors of Plasmodium falciparum (DD2) proliferation (AID 743345; call rule not given here); details: P. falciparum Dd2 in erythrocytes, SYBR Green DNA, 72 h; at 28.5 µM (top of the series) unless noted
# How it was run: as §1
# [14] = qHTS profiling of the MIPE4 collection as inhibitors of Plasmodium falciparum (HB3) proliferation (AID 743347; call rule not given here;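 further: plate controls were DMSO vehicle wells for no effect and artemisinin wells for full effect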); details: P. falciparum HB3 in erythrocytes, SYBR Green DNA, 72 h; at 28.5 µM (top of the series) unless noted
# How it was run: as §1
structure (smiles),measurement,setting,value
COc1cc(Nc2nc3ccccc3nc2NS(=O)(=O)c2ccc(NC(=O)c3ccc(C)c(OC)c3)cc2)cc(OC)c1,Potency,[1],21700 nM (active)
same,Potency,[2],13700 nM (active)
same,Potency,[3],27300 nM (active)
same,Potency,[4],inactive
same,Potency,[5],inactive
same,Potency,[6],inactive
same,Potency,[7],inactive
CCCCCCOC(=O)N=C(N)c1ccc(NCc2nc3cc(C(=O)N(CCC(=O)OCC)c4ccccn4)ccc3n2C)cc1,Potency,[1],inactive
same,Potency,[2],inactive
same,Potency,[3],inactive
COc1cc(OC)c(C=CS(=O)(=O)Cc2ccc(OC)c(NCC(=O)O)c2)c(OC)c1,Potency,[1],217 nM (active)
same,Potency,[2],273 nM (active)
same,Potency,[3],611 nM (active)
O=C(Cc1ccc(-c2ccc(OCCN3CCOCC3)cc2)cn1)NCc1ccccc1,Potency,[1],48.5 nM (active)
same,Potency,[2],54.4 nM (active)
same,Potency,[3],137 nM (active)
same,Potency,[8],136 nM (active)
same,"activity change, negative = inhibition",[7],-81.8%
O=C(Nc1ncc(-c2cc(C(F)F)nn2-c2c(Cl)cccc2Cl)s1)C1CC1,Potency,[1],968 nM (active)
same,Potency,[2],1090 nM (active)
same,Potency,[3],3850 nM (active)
same,Potency,[8],541 nM (active)
same,Potency,[9],1360 nM (active)
N#Cc1c(C2CCNCC2)cc(-c2c(O)cccc2OCC2CC2)nc1N,Potency,[1],19300 nM (active)
same,Potency,[2],8630 nM (active)
same,Potency,[3],5440 nM (active)
same,Potency,[4],inactive
same,Potency,[5],11200 nM (active)
same,Potency,[6],7940 nM (active)
Cn1cc(CNCC2CCN(c3ncc(C(=O)NO)cn3)CC2)c2ccccc21,Potency,[1],685 nM (active)
same,Potency,[2],485 nM (active)
same,Potency,[3],1530 nM (active)
same,Potency,[7],inactive
N#CC(=C(\N)Sc1ccccc1N)/C(C#N)=C(/N)Sc1ccccc1N,Potency,[10],794 nM (active)
same,outcome,[11],inactive
same,Potency,[1],inactive
same,Potency,[2],inactive
same,Potency,[3],inactive
FC(F)(F)c1ccc(Nc2nc3ccc(Oc4ccnc(-c5ncc(C(F)(F)F)[nH]5)c4)cc3[nH]2)cc1,Potency,[1],6110 nM (active)
same,Potency,[2],1370 nM (active)
same,Potency,[3],3850 nM (active)
same,Potency,[6],inactive
same,Potency,[7],31600 nM (active)
CCC1(O)CC2CN(CCc3c([nH]c4ccccc34)[C@@](C(=O)OC)(c3cc4c(cc3OC)N(C)C3[C@]45CCN4CC=C[C@@](CC)([C@@H](OC(C)=O)[C@]3(O)C(=O)OC)[C@H]45)C2)C1 (stereo not given in full),Potency,[10],15800 nM (active)
same,outcome,[11],inactive
same,Potency,[1],447 nM (active)
same,Potency,[2],224 nM (active)
same,Potency,[3],708 nM (active)
COc1cc([C@@H]2c3cc4c(cc3[C@H](O)[C@H]3COC(=O)[C@@H]23)OCO4)cc(OC)c1OC,"parasite growth, % of DMSO control",[12],52.9%
same,"parasite growth remaining, % of DMSO control (lower = more inhibition)",[13],78.3%
same,"growth, % of control",[14],44.9%
same,Potency,[1],193 nM (active)
same,Potency,[2],344 nM (active)
same,Potency,[3],1090 nM (active)
same,Potency,[7],1260 nM (active)
